A selection: hits, their analogues and other compounds. The true share with any hit is near 9.3%.
FLuc modulator – inhibits or activates purified firefly luciferase, miR-21 counter-screen; purified FLuc, Km substrates, luminescence inhibition; Potency, µM (highest dose often 57.5 µM), for the others: top-dose activity change, negative = inhibition, hits mostly inhibitors; 6.9% of 360,000 active;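 also: plate controls were vehicle for no effect and reference inhibitor for full effect; nearly all actives have a fitted effect of over 55% in size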
Target sequence (P08659 whole entry, looked up): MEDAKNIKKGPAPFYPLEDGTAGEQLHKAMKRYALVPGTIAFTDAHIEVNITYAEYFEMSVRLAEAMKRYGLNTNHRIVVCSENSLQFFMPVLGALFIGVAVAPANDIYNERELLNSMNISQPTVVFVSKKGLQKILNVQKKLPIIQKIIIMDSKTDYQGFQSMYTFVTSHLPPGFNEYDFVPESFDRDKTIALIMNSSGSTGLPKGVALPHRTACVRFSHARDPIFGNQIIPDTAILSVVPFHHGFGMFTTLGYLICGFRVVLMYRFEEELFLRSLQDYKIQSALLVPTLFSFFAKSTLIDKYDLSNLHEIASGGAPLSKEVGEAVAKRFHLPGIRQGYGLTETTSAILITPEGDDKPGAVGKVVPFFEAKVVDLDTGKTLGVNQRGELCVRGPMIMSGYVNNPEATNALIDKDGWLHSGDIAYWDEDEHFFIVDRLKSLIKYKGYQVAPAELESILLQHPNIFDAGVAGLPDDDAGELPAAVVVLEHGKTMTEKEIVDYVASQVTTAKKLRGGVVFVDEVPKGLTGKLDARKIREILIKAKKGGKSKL
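Biochemical qHTS of compounds, final roughly 60 µM downward over six points, against 10 nM purified firefly luciferase using Km concentrations of substrates (10 uM D-luciferin, 10 uM ATP) in Tris acetate pH 7.5 buffer; luminescence output.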
ELG1 DNA repair – blocks ELG1-dependent DNA repair in HEK293T cells; HEK293T ELG1-luciferase reporter, luminescence, 16 h; DNA damage induced by 5-fluorouridine; Potency, µM (series often up to 46.1 µM), inactives show at the highest dose activity change, negative = inhibition, most hits filed as inhibitors; 2.3% of 330,000 active; AID 504467; also: % is scaled to controls: 0 for no effect and ±100 for the full control effect; nearly all actives have a fitted effect of over 55% in size
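5-Fluorouridine DNA damage + compound/DMSO, 2,000 cells/well, 16 h, 37 °C/5% CO2. ONE-Glo, 30 min RT, luminescence. Readout = decrease in reporter signal.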
SMN2 splice enh – enhancers of SMN2 splice variant expression; HEK293 SMN2-luciferase splicing reporter, luminescence, 30-36 h; 2.8% of 210,000 active; Potency, µM (titrated, usually from 46.1 µM), without a hit: top-dose activity change, positive = activation, actives largely listed as activators; also: % of control where 0% means no effect; nearly all actives have a fitted effect of over 55% in size
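qHTS luciferase splicing reporter: luminescence rises when SMN2 exon 7 is included in transfected HEK293 cells. Compound exposure lasted 30-36 h at 37C, with 4.5 mM final sodium butyrate as control, followed by a ONE-Glo read.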
NPC1 prom act – activates the NPC1 promoter. 2.4% of 320,000 active. Huh7 NPC1 promoter luciferase reporter, 24 h. Potency, µM (series often up to 9.22 µM), for inactives: top-dose activation, actives largely listed as activators; also: % of control where 0% means no effect; nearly all actives have a fitted effect of over 60% in size
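Quantitative HTS used a cell-based reporter: Huh7 cells stably bearing the NPC1 promoter upstream of luciferase were treated with compounds for 24 h, and promoter activation was read as luminescence.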
ELG1 genotoxic – inducers of genotoxicity in HEK293T ELG1-luciferase cells | HEK293T ELG1-luciferase reporter, luminescence, 16 h | Potency, µM (top dose mostly 46 µM), inactives show top-dose activity change, positive = activation, most hits filed as activators | 1.3% of 330,000 active; also: % of control where 0% means no effect; nearly all actives have a fitted effect of over 60% in size
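Screening used a luciferase reporter fused to human ELG1 in HEK293T cells. Luminescence was read on a CCD plate imager after 16 hr exposure and 30 min ONE-Glo incubation.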
Rab9 promoter act – activates the Rab9 promoter | 2.8% of 320,000 active | Potency, µM (highest dose often 9.22 µM), without a hit: at the top dose activation, negative = inhibition, actives largely listed as activators | Huh7 Rab9 promoter-luciferase reporter, luminescence, 24 h; also: % of control where 0% means no effect; nearly all actives have a fitted effect of over 60% in size
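Quantitative HTS format; Huh7 Rab9-luciferase reporter cells (1500/well) receive compound 2 h post-plating, incubate 24 h at 37 °C, then get luciferase reagent for 10 min before luminescence reading.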
The depositor's hits bear a star; ? = inconclusive; nt = not tested or not shown; [ ] = dose if it differs, or a comment. Calls follow the shape of the dose curve; as a rule, active = well fitted curve in the direction sought with a large enough effect; inconclusive = small, poorly fitted or top-dose-only effect, or another doubt; inactive = no such curve, though single readings can be large; an effect the other way counts as inactive or inconclusive. Potency is read from the fitted curve at half-maximal effect.

SMILES	FLuc modulator	ELG1 DNA repair	SMN2 splice enh	NPC1 prom act	ELG1 genotoxic	Rab9 promoter act
O=C(CCCn1c(=S)[nH]c2ccc(Br)cc2c1=O)N1CCN(c2ccccn2)CC1	3%	18µM*	-17%	3%	-11%	-1%
Cc1c(C(=O)NCCc2ccc(Cl)cc2)sc2nc3n(c(=O)c12)CCCC3	-8%	nt	nt	nt	nt	nt
CCN(CC)c1ccc(/C=N/NC(=O)c2ccco2)c(O)c1	5.4µM*	?	nt	-5%	23µM*	-17%
Cn1cc(/C=C/C(=O)c2ccccc2)c2ccccc21	0.54µM*	?	nt	1.6µM*	1.8µM*	1.3µM*
Cc1cc(C)cc(NC(=O)c2ccc(CSc3nnnn3C)cc2)c1	13µM*	27%	-11%	9%	0%	19%
CCOC(=O)C1CCCN(C2=NC(=O)/C(=C/c3ccc(OC)cc3)S2)C1 (centres undefined)	-11%	-15%	nt	-1%	0%	2%
COc1ccc(N2Cc3cccc(C(=O)O)c3C2=O)cc1	3%	?	-28%	-3%	14%	4%
O=C(Nc1noc2ccccc12)c1c(F)cccc1F	7.6µM*	nt	22µM*	nt	nt	nt
CCCCn1c(N)c(N(CCOC)C(=O)CCNC(=O)c2ccccc2Cl)c(=O)[nH]c1=O	5%	-9%	nt	1%	2%	-5%
O=C(NCc1ccccc1)c1ccc2c(c1)N(Cc1ccc(F)cc1)CCS2	7%	nt	-42%	nt	nt	nt
Cc1c(/C=N\NC(=O)c2c[nH]c3ccccc23)cnn1C	12µM*	?	27%	2%	6%	14%
O=C(C1=C[C@H](c2ccccc2)C[C@H](OCc2ccc(CO)cc2)O1)N1CCN(Cc2ccccc2)CC1	0%	?	nt	-5%	-5%	-1%
CCCCCC(=O)Nc1ccc(C(=O)COC(=O)Cn2cnc3c2c(=O)n(C)c(=O)n3C)cc1	1%	?	nt	-1%	1%	2%
Cc1ccc(C2=NS(=O)(=O)N(C)C(C(=O)N3CCOCC3)=C2)cc1	-2%	3%	nt	2%	-2%	3%
Cc1cc2c(NC(=O)Nc3ccc(C(C)(C)C)cc3)cccc2nn1	12µM*	15µM*	nt	-2%	-6%	-8%
O=[N+]([O-])c1ccc(C2=Nc3cc(Cl)ccc3OC2)cc1	15µM*	?	-2%	21%	17%	21%
Cc1[nH]c2ccccc2c1C1=NNC(=Nc2ccc(F)cc2)SC1	-5%	?	-38%	0%	-13%	-3%
Cc1ccc(-n2c(C)c(C)c3c(NCCCO)ncnc32)cc1	19µM*	?	nt	2.8µM*	?	2.5µM*
CCN(CC)c1ccc(/C=N/NC(=O)c2cc3ccccc3[nH]2)cc1	12µM*	8%	nt	3%	2%	19%
Cc1cccc(C(=O)NNC(=O)c2csc(N3CCOCC3)n2)c1C	-14%	?	nt	1%	-2%	1%
COc1ccc(OCC(=O)NCCNC(=O)c2cccnc2)cc1	3%	-6%	nt	-3%	-5%	1%
CCOc1ccc(NC(=O)c2ccc(NC(=O)c3ccccc3Br)cc2)cc1	-15%	27%	nt	-1%	?	-1%
Cc1ccc(-c2cc(C(=O)N3CCCC3)no2)cc1	0.76µM*	?	0.89µM*	?	0.23µM*	?
NC(=O)c1c(NC(=O)c2ccncc2)sc2c1CCCCCC2	12µM*	?	nt	-5%	-4%	0%
O=C(Nc1cccc(OC(=O)c2ccco2)c1)c1ccco1	-6%	?	0%	2%	13%	-1%
SMILES	FLuc modulator	ELG1 DNA repair	SMN2 splice enh	NPC1 prom act	ELG1 genotoxic	Rab9 promoter act
COc1ccc(C(=O)N=c2sccn2C)cc1	17µM*	?	?	?	?	?
CC(C)Oc1cccc(C2NC(=O)c3ccccc3O2)c1 (centres undefined)	17µM*	5%	nt	5%	4%	3%
Cc1cc(C)c(NC(=O)CCc2c(C)noc2C)c(C)c1	-1%	7%	nt	0%	2%	1%
Cc1ccc2nc(CCc3ccc(N)cc3)[nH]c2c1	15µM*	?	nt	2.8µM*	?	3.2µM*
CCc1ccc2c(c1)c(=O)c(S(=O)(=O)c1ccc(F)cc1)cn2CC(=O)Nc1ccccc1OC	1%	nt	5%	nt	nt	nt
COc1ccc(-n2nc(C(=O)O)c3ccccc3c2=O)c(OC)c1	1%	11%	18%	-5%	-2%	-5%
CN(c1ccc(OCC(=O)OCC(=O)Nc2c(F)c(F)c(F)c(F)c2F)cc1)S(=O)(=O)c1ccc(F)cc1	5%	6%	6%	-1%	0%	2%
O=C(Nc1ccc(-c2cn3ccsc3n2)cc1)C1CCCC1	1.3µM*	?	?	4µM*	1.8µM*	3.2µM*
COc1ccc2oc(C(=O)Nc3ccc(N4CCOCC4)cc3)c(C)c2c1	6.7µM*	?	nt	0%	-21%	2%
Cc1ccc(CNC(=O)CCCCCn2c(=O)c3sccc3n(CC(=O)N3CCCCC3C)c2=O)cc1 (centres undefined)	-5%	nt	10%	nt	nt	nt
C=CCn1cc(/C=C/c2cc[n+](C)cc2)c2ccccc21	-1%	?	nt	-44%	-13%	-48%
O=C(COC(=O)c1cccc([N+](=O)[O-])c1)c1ccc2c(c1)OCO2	2.7µM*	?	nt	3.5µM*	21µM*	2.5µM*
O=C(Nc1ccccc1)Nc1cccc(-c2nnco2)c1	15µM*	21%	nt	3%	-3%	17%
CCc1ccc(N(CC(=O)NCC2CCCO2)C(=O)CCC(=O)Nc2nccs2)cc1 (centres undefined)	0%	3%	nt	0%	-4%	-3%
C/C=C\C=C\C(=O)N1CC2(CC(c3cccc(NC(=O)CC)c3)=NO2)C[C@H]1C(N)=O (some centres undefined)	-11%	22%	nt	1%	4%	-6%
Nc1ccc2nc(CCc3ccccc3)[nH]c2c1	?	?	?	20%	15%	?
CCOC(=O)c1csc(N)n1	0.85µM*	?	nt	?	?	2.8µM*
COCC(=O)Nc1ccccc1C(=O)Nc1ccc(OC)cc1	1%	?	?	?	?	2.8µM*
CCc1ccc(/C=C2/C(=O)N(C)C(=S)N2CC(=O)OC)s1	1%	-5%	-21%	-4%	3%	0%
O=c1n(Cc2ccccc2Cl)nc2n1-c1ccccc1SC2	24µM*	?	nt	?	?	3.5µM*
O=C(OCC(=O)N1CCOCC1)c1ccc(Cl)c(S(=O)(=O)N2CCc3ccccc32)c1	nt	?	nt	nt	-7%	nt
CN(C)c1ccc(C=Nc2ccccc2C(N)=O)cc1	1.5µM*	?	13µM*	3.2µM*	10µM*	0.79µM*
Cc1cc(N2CCCCC2)n2nc(C)c(-c3ccccc3)c2n1	19µM*	?	nt	9%	-2%	8%

High-throughput results deposited in PubChem by National Center for Advancing Translational Sciences (NCATS).
